Consider 20 compounds from PubChem BioAssay (NCI).

A short description of test [1]: NCI Yeast Anticancer Drug Screen. Data for the rad50 strain (AID 155).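 Further: 0% = growth of vehicle-only cultures of the same strain.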 The conditions noted are these: S. cerevisiae rad50 strain growth inhibition; at 50.0 µM; stronger effect = higher value. In a few lines:
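Readout: growth inhibition relative to vehicle-treated cultures. Compound exposure was carried out in a genetically defined yeast strain deficient in DNA damage repair.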

Test [2] can be described thus: NCI Yeast Anticancer Drug Screen. Data for the mec2-1 strain (AID 157). The conditions noted are these: S. cerevisiae mec2-1 strain, at 50.0 µM, stronger effect = higher value. Put shortly:
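Cells of the genetically defined mec2-1 yeast strain are incubated with test compound. Inhibition of growth is calculated against vehicle-treated controls.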

The nature of test [3]: NCI Yeast Anticancer Drug Screen. Data for the sgs1 mgt1 strain (AID 161).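 Further: 0% = growth of cultures given vehicle only.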 The conditions noted are these: S. cerevisiae sgs1 mgt1 strain, at 50.0 µM, stronger effect = higher value. In a few lines: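 Inhibition of yeast growth, normalised to vehicle-treated controls, is reported for a strain bearing genetic alterations in DNA damage repair.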
Test [4] can be described thus: NCI Yeast Anticancer Drug Screen. Data for the cln2 rad14 strain (AID 165).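 Further: 0% = growth equal to vehicle treated cultures.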 The conditions noted are these: S. cerevisiae cln2 rad14 strain, at 50.0 µM, stronger effect = higher value. Put shortly: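 The screen exposed genetically defined yeast (cln2 rad14) to test compounds and scored growth inhibition relative to vehicle-treated controls.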
A short description of test [5]: NCI Yeast Anticancer Drug Screen. Data for the bub3 strain (AID 167). The conditions noted are these: S. cerevisiae bub3 mutant strain, at 50.0 µM, stronger effect = higher value. Put shortly: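 Readout: yeast growth inhibition, expressed relative to vehicle-only wells. The test organism is a mutant strain from a panel with lesions in DNA repair or checkpoint genes.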
The nature of test [6]: NCI Yeast Anticancer Drug Screen. Data for the mlh1 rad18 strain (AID 175). The conditions noted are these: S. cerevisiae mlh1 rad18 strain growth inhibition; at 50.0 µM; stronger effect = higher value. Put shortly:
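Compound-treated yeast growth, normalised to vehicle controls. Strain bears defined DNA repair mutations.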

Each structure is given as a SMILES string. Compounds without any hit were thinned out: in the full panel of roughly 79,000, 15% have a hit. Unmarked numbers belong to inactive results. Activity calls are given as the source filed them. No stated cut-off is given here; in the data, active means growth inhibition above about 70%; inactive means the rest.

On to `O=[N+]([O-])c1ccc(OS(=O)(=O)Cc2ccccc2)cc1`, for which the growth inhibition is 3.8% in test [1]; -9.35% in test [2]; 8.95% in test [3]; -36.6% in test [4]; 3.95% in test [5]; -9.25% in test [6].

For `CCO/C(C)=C(/C(C)=O)C(=O)NC1CCCCC1`, the growth inhibition is -1.65% in test [1]; 15.5% in test [2]; -0.1% in test [3]; 9.75% in test [4]; -3.25% in test [5]; -11.2% in test [6].

In the case of `CCCCc1c[nH]n(C(N)=NCCSCc2nc[nH]c2C)c1=O`, the growth inhibition was -7.15% in test [1]; -18.4% in test [2]; -9.95% in test [3]; -20.2% in test [4]; -2.45% in test [5]; -4.75% in test [6].

With `Cc1cc(C)nc(Nc2nc3ccc([N+](=O)[O-])cc3[nH]2)n1`, the growth inhibition in test [1] is 0.5%; in test [2], -5.3%; in test [3], 5.5%; in test [4], -7.4%; in test [5], -5.05%; in test [6], -4.85%.

On to `CC(=O)CCc1ccc2c(c1)OCCO2`, for which the growth inhibition was 27.9% in test [1]; -10.7% in test [2]; -7.55% in test [3]; -83.2% in test [4]; -3.8% in test [5]; -20.9% in test [6].

For the compound `CN(C)c1ccc2c(c1)Cc1cc(N3C(=O)C=CC3=O)ccc1-2`, the growth inhibition in test [1] was 97.3% (active); in test [2] it was 98% (active); in test [3], 98.9% (active); in test [4], 97.6% (active); in test [5], 98.2% (active); in test [6], 98.5% (active).

For the compound `COc1ccc(-c2cc(=O)c3cccc(CC(=O)O)c3o2)cc1`, the growth inhibition in test [1] is 8.2%; in test [2] it was 11.7%; in test [3] it was -0.3%; in test [4], 31.1%; in test [5], 2.05%; in test [6] it was 18.4%.

`CCC(=O)c1ccccc1C#N`: the growth inhibition in test [1] was 8.5%; in test [2] it was -3.25%; in test [3] it was 1.6%; in test [4], -4.3%; in test [5] it was 0.1%; in test [6], -1.45%.

On to `C=C1CC[C@H]2C(C)=CC[C@@H]3[C@H](OC(=O)[C@H]3COC)[C@@H]12`, for which the growth inhibition in test [1] was 3.6%; in test [2] it was -39%; in test [3] it was -11.5%; in test [4] it was 5.4%; in test [5], -18.6%; in test [6], -11.4%.

For `CN1N=C(c2ccncc2)OC1c1ccc(C(F)(F)F)cc1` (stereo not given), the growth inhibition in test [1] was 13.9%; in test [2], -20.6%; in test [3], 1.35%; in test [4] it was 11.3%; in test [5], -19.6%; in test [6], -12.5%.

Turning to `O=C(NCCCCCCNC(=O)N1CCCCC1)c1cccnc1`, the growth inhibition in test [1] was -7.8%; in test [2], -21.3%; in test [3], -3.65%; in test [4], -27.2%; in test [5], 13.3%; in test [6], -33.6%.

Take `COCCOC(=O)CCC(C)=O`: the growth inhibition was 20.8% in test [1]; 15.1% in test [2]; 6.45% in test [3]; 7.8% in test [4]; -4.95% in test [5]; 10.7% in test [6].

As for `CN1NC2=NCCN=C3NN(C)C(=NCCN=C1S2)S3`, the growth inhibition in test [1] is -6.5%; in test [2] it was -10.1%; in test [3], -43.3%; in test [4], 9.15%; in test [5] it was -44.1%; in test [6], -36.2%.

Consider `NC(Cc1cnc[nH]1)C(=O)NCC(=O)O` (stereo not given), for which the growth inhibition is -11.4% in test [1]; -6.2% in test [2]; -11.8% in test [3]; -10.2% in test [4]; 4.3% in test [5]; -8.95% in test [6].

`Cc1ccc(-c2cc(=S)n(-c3ccccc3)c3nc(=S)n(-c4ccccc4)c(N)c23)cc1`: the growth inhibition in test [1] is 14.4%; in test [2] it was 24.4%; in test [3] it was 18.1%; in test [4], -12.9%; in test [5], 23.8%; in test [6], 25.9%.

On to `O=C(NNC1=NCCCCN1)Nc1ccc(Cl)cc1`, for which the growth inhibition in test [1] is 20.9%; in test [2], 6.8%; in test [3], 26.4%; in test [4], 7.4%; in test [5] it was 16.6%; in test [6], 5.95%.

For `C1=C(c2ccccc2)N(c2ccccc2)N=C(c2ccccc2)C1`, the growth inhibition is 0.85% in test [1]; -19.7% in test [2]; 6% in test [3]; -10.4% in test [4]; -1.65% in test [5]; 18.6% in test [6].

`CCNC(=O)N(Cc1ccccc1)Cc1ccccc1`: the growth inhibition in test [1] is 7.55%; in test [2], 8.65%; in test [3] it was 6.05%; in test [4], 13.3%; in test [5], 23.5%; in test [6], -20.6%.

For the compound `NC[C@H]1Nc2ccccc2[C@@H](O)C1O` (stereo not given in full), the growth inhibition in test [1] is 14.6%; in test [2] it was 6.95%; in test [3], 0.4%; in test [4] it was 8.9%; in test [5], 12.6%; in test [6] it was -12.1%.

For `Fc1cccc(Cl)c1CSc1n[nH]c(C(F)(F)F)n1`, the growth inhibition in test [1] was -4.65%; in test [2] it was -24.1%; in test [3], 10.5%; in test [4], 3.2%; in test [5] it was 11.1%; in test [6], 2.45%.
